From the supplement of paper PMC10849652
Targets with a hit are over-represented here; the source holds about 7,900 in all. About 0.6% of all pairs of compound and target were hits. Values without a mark were called inactive.

Compound: C=CC(=O)N1CCC[C@@H](n2nc(-c3ccc(Oc4ccccc4)cc3)c3c(N)ncnc32)C1 [ibrutinib]
Experiment: log2 fold change, soluble protein after heating vs DMSO (PISA); higher = thermal stabilisation; K562 cells, 10 uM, 30 min; active = over 0.2 and 3.5 SD of the protein, either way, in both replicates (recomputed)
How it was run: (§1)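 Soluble protein was quantified by TMTpro 16plex LC-MS/MS after channel sums were equalised. It was obtained as the supernatant after 21,000xg for 90 min from pooled aliquots of K562 cells (2×10^6 cells/mL, 10 μM compound, 30 min) heated for 3 min across 48°C-58°C and extracted in PBS with 0.5% NP-40 at 4°C. Thermal stability values are relative to control samples and come from duplicates. They are given as log2 fold changes.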

UniProt P35611, sequence (P35611 whole entry, looked up): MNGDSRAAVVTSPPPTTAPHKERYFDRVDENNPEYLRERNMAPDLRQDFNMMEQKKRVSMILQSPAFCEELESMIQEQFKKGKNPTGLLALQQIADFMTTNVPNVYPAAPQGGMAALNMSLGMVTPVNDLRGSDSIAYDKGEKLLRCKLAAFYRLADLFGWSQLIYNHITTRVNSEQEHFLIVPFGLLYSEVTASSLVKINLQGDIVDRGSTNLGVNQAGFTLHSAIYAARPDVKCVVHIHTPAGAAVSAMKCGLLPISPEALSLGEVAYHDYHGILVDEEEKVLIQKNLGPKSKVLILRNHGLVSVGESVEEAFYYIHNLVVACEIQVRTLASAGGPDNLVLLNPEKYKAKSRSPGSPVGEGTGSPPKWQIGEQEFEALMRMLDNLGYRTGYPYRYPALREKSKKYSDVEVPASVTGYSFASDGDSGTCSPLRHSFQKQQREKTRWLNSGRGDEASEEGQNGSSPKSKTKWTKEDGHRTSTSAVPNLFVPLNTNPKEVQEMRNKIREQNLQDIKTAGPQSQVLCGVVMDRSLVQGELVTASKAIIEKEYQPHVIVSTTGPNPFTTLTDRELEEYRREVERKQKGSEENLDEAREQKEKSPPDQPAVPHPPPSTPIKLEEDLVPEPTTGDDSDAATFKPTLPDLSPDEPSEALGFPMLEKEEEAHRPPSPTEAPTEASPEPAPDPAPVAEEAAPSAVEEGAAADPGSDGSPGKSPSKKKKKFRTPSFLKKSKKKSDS
UniProt Q9ULC5, sequence (Q9ULC5 whole entry, looked up): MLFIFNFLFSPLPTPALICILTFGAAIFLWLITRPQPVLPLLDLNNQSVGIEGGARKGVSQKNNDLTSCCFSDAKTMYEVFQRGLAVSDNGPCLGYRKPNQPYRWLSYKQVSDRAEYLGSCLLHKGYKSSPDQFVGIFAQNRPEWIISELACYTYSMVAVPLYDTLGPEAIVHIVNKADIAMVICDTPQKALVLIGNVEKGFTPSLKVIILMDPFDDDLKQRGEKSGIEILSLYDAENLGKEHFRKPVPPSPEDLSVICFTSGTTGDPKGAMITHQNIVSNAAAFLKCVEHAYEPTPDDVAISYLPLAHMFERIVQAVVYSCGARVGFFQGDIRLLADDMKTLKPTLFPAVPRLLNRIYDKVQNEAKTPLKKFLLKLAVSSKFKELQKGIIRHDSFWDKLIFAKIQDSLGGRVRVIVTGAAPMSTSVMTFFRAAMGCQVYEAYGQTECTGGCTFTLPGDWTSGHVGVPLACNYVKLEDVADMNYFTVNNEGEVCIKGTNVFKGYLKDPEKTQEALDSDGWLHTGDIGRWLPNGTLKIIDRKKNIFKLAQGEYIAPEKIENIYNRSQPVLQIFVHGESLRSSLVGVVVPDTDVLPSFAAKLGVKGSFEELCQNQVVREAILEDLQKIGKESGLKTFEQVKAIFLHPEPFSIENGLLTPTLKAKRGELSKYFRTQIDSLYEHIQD
UniProt P33121, sequence (P33121 whole entry, looked up): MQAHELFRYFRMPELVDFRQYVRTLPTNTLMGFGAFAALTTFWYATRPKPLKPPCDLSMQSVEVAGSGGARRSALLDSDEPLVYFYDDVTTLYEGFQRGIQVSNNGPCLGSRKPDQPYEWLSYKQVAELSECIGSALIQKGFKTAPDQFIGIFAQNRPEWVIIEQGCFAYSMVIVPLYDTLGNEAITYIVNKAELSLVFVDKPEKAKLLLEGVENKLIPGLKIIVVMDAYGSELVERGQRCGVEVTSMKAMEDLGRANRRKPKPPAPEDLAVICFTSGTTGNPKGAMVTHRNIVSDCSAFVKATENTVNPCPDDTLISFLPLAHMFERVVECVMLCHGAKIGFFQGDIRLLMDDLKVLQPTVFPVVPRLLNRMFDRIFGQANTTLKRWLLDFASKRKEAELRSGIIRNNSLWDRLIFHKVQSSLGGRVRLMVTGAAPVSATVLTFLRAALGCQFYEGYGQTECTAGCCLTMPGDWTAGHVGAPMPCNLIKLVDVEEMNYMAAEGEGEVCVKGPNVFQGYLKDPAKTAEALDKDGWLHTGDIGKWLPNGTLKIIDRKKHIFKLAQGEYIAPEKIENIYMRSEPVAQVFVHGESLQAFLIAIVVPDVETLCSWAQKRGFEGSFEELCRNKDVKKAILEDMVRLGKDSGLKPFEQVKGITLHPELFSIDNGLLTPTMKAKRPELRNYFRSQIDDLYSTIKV
UniProt P17707, sequence (P17707 whole entry, looked up): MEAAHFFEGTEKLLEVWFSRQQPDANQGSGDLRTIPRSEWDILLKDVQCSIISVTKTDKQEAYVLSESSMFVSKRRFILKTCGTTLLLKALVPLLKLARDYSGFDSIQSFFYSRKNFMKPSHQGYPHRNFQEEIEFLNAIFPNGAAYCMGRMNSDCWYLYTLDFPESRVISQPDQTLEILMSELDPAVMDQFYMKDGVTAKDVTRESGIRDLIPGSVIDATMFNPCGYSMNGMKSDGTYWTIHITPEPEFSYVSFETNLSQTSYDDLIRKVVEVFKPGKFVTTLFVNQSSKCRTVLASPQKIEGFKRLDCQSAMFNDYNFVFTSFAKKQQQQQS
UniProt Q93050, sequence (Q93050 whole entry, looked up): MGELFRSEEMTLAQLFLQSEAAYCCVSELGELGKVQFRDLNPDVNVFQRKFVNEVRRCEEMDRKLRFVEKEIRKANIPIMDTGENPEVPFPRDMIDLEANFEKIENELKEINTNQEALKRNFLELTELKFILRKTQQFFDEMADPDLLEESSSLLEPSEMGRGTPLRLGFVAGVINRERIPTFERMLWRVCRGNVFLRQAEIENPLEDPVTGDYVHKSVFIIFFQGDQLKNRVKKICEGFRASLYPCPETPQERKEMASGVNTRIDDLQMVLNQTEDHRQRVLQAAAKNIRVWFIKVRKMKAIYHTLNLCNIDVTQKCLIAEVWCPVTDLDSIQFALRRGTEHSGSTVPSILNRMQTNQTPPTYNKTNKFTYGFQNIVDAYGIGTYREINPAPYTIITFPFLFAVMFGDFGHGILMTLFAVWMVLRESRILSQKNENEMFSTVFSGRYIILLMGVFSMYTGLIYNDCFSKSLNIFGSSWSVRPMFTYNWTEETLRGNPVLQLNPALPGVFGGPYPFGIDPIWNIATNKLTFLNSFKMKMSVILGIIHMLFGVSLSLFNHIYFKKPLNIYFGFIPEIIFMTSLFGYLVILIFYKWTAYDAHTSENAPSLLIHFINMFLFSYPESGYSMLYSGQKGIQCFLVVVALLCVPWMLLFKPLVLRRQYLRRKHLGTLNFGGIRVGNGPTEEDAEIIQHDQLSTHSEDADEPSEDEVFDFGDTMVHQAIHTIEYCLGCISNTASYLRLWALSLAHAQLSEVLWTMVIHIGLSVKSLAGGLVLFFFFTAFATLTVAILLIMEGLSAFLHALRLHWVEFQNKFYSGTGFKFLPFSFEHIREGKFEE
UniProt P54886, sequence (P54886 whole entry, looked up): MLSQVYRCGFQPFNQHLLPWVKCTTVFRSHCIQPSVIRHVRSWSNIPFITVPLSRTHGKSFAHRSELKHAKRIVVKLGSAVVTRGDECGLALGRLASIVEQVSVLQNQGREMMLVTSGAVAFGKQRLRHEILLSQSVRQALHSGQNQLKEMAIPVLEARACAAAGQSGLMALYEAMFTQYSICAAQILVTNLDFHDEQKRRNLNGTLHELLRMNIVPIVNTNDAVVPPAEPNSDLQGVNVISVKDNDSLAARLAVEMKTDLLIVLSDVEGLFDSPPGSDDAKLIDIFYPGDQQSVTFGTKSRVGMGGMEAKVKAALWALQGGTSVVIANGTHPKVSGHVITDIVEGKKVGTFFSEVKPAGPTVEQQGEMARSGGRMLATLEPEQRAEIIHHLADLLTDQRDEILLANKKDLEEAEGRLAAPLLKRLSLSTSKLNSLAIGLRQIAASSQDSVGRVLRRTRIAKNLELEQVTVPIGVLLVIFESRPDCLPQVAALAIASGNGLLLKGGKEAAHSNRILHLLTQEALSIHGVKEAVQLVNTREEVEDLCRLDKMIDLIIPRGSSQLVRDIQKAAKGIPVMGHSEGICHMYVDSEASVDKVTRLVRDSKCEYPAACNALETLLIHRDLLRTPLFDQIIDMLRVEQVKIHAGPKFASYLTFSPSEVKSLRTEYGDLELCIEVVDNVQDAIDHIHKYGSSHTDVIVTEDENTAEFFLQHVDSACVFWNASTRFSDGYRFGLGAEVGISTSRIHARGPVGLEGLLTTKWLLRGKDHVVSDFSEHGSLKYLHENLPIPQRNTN
UniProt Q8NHH9, sequence (Q8NHH9 whole entry, looked up): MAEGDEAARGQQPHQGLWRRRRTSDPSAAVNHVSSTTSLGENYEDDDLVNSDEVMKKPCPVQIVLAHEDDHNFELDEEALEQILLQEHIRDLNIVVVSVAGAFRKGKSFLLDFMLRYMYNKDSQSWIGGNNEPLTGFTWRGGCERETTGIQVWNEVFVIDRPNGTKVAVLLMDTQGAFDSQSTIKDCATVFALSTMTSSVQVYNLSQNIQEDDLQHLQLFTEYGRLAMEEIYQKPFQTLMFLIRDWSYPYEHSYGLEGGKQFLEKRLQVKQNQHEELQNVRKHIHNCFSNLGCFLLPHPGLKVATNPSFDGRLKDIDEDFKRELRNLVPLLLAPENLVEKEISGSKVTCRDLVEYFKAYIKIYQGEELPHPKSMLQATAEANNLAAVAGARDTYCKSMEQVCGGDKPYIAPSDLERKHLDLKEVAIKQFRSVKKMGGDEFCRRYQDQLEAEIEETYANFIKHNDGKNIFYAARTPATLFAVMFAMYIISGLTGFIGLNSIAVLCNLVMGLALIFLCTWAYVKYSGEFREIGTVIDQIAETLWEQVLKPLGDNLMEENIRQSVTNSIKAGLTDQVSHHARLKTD
UniProt P42025, sequence (P42025 whole entry, looked up): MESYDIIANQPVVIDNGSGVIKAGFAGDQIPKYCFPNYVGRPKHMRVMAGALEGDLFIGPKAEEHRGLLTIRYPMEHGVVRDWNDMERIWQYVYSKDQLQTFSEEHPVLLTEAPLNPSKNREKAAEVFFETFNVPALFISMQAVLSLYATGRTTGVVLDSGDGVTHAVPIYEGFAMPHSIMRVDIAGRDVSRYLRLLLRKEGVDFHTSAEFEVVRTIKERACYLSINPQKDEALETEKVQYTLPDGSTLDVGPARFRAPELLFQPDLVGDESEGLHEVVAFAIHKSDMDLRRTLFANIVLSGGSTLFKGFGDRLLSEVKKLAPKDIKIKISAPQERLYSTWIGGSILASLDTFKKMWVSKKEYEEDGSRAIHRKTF

Target | log2 fold change
ATP9B (UniProt O43861) | -0.068
ARFGEF1 (UniProt Q9Y6D6) | -0.061
ATP6V0A1 isoform 3 (UniProt Q93050) | 0
AMD1 (UniProt P17707) | -0.043
ATL2 (UniProt Q8NHH9) | 0.006
ALDH18A1 (UniProt P54886) | -0.098
ACTR1B (UniProt P42025) | 0.003
BZW2 (UniProt Q9Y6E2) | -0.043
ACSL5 isoform 3 (UniProt Q9ULC5) | 0.03
ACSL1 (UniProt P33121) | 0.017
ATIC (UniProt P31939) | 0.013
ADD1 isoform 3 (UniProt P35611) | 0.011
ACAD9 (UniProt Q9H845) | 0.005

Compound: CC(=O)c1cnc2ccc(-c3cc(Cl)c(O)c(Cl)c3)nc2c1N[C@H]1CC[C@H](CN(C)C)CC1
Experiment: as above
How it was run: as §1

Target | log2 fold change
AHSA1 (UniProt O95433) | -0.007
AARS2 (UniProt Q5JTZ9) | -0.025
APOB (UniProt P04114) | 0.045
ABCA4 (UniProt P78363) | -0.014
ANAPC2 (UniProt Q9UJX6) | 0.005
ATP12A isoform 2 (UniProt P54707) | -0.033
BRD8 (UniProt Q9H0E9) | -0.009
ATP6V1C1 (UniProt P21283) | -0.074
BMP2K (UniProt Q9NSY1) | 0.559 (active)
ALDH9A1 isoform 3 (UniProt P49189) | 0.003
ARFGAP2 (UniProt Q8N6H7) | -0.014
BRAP (UniProt Q7Z569) | -0.018
AP2S1 (UniProt P53680) | -0.117
AHCYL1 (UniProt O43865) | 0.337 (active)
ADAM15 (UniProt Q13444) | -0.199
BUB1B isoform 3 (UniProt O60566) | -0.023
AP2A1 (UniProt O95782) | -0.14
BPHL (UniProt Q86WA6) | -0.034

Target | log2 fold change
ARAF (UniProt P10398) | -0.13
ATAD3B (UniProt Q5T9A4) | -0.01
ATG9A (UniProt Q7Z3C6) | -0.091
AURKA (UniProt O14965) | 0.914 (active)
BID isoform 2 (UniProt P55957) | -0.039
ATP9B (UniProt O43861) | -0.034
ARFGEF1 (UniProt Q9Y6D6) | 0.036
ATP6V0A1 isoform 3 (UniProt Q93050) | -0.033
AMD1 (UniProt P17707) | -0.086
ATL2 (UniProt Q8NHH9) | -0.058
ALDH18A1 (UniProt P54886) | 0
ACTR1B (UniProt P42025) | -0.041
BZW2 (UniProt Q9Y6E2) | 0
ACSL5 isoform 3 (UniProt Q9ULC5) | -0.017
ACSL1 (UniProt P33121) | -0.037
ATIC (UniProt P31939) | -0.015
ADD1 isoform 3 (UniProt P35611) | -0.274 (active)
ACAD9 (UniProt Q9H845) | -0.041

Compound: CC(C)(C)Cn1c(N)nc2ccc(-c3[nH]c(C(C)(C)C)nc3-c3ccc(F)cc3)nc21 [ralimetinib]
Experiment: as above
How it was run: as §1

Target | log2 fold change
AHSA1 (UniProt O95433) | 0
AARS2 (UniProt Q5JTZ9) | -0.011
APOB (UniProt P04114) | -0.239
ABCA4 (UniProt P78363) | 0.215
ANAPC2 (UniProt Q9UJX6) | 0.011
ATP12A isoform 2 (UniProt P54707) | -0.031
BRD8 (UniProt Q9H0E9) | -0.022
ATP6V1C1 (UniProt P21283) | 0.036
BMP2K (UniProt Q9NSY1) | 0.058
ALDH9A1 isoform 3 (UniProt P49189) | -0.047
ARFGAP2 (UniProt Q8N6H7) | -0.001
BRAP (UniProt Q7Z569) | 0.16
AP2S1 (UniProt P53680) | -0.017
AHCYL1 (UniProt O43865) | 0.008
ADAM15 (UniProt Q13444) | 0.024
BUB1B isoform 3 (UniProt O60566) | 0.106
AP2A1 (UniProt O95782) | 0.052
BPHL (UniProt Q86WA6) | -0.045

Target | log2 fold change
ARAF (UniProt P10398) | 0.097
ATAD3B (UniProt Q5T9A4) | 0.122
ATG9A (UniProt Q7Z3C6) | -0.023
AURKA (UniProt O14965) | 0.062
BID isoform 2 (UniProt P55957) | -0.038
ATP9B (UniProt O43861) | -0.077
ARFGEF1 (UniProt Q9Y6D6) | 0.132
ATP6V0A1 isoform 3 (UniProt Q93050) | 0.087
AMD1 (UniProt P17707) | -0.307 (active)
ATL2 (UniProt Q8NHH9) | -0.116
ALDH18A1 (UniProt P54886) | -0.057
ACTR1B (UniProt P42025) | 0.07
BZW2 (UniProt Q9Y6E2) | -0.016
ACSL5 isoform 3 (UniProt Q9ULC5) | -0.03
ACSL1 (UniProt P33121) | -0.018
ATIC (UniProt P31939) | -0.007
ADD1 isoform 3 (UniProt P35611) | -0.068
ACAD9 (UniProt Q9H845) | -0.034
